Rows were chosen to be rich in hits. Some 6.7% of all compounds tested hit in one or more screens of this group.
Pf Dd2 growth: P. falciparum Dd2 growth inhibitors, primary screen, SYBR Green fluorescence, single dose replicates; 72 h; stronger effect = lower value; activity change, % at 10 µM; 2.3% of 94,000 active; AID 1159554, 2015; in the data active means activity change below about -80%; inconclusive means no clear call, values can overlap the other calls
T cruzi growth-1: T. cruzi intracellular proliferation inhibitors, primary screen, cell-based, beta-gal Tulahuen parasites, NIH3T3 host, luminescence | inhibition, % at 8.34 µM | T. cruzi beta-gal in NIH3T3, GalScreen luminescence, 90 h | 5.9% of 77,000 active;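 active means mean inhibition above about 93%, with at least 55% of replicates each passing it, limit read from the data, passing the limit was not always enough; inconclusive means only one of those two conditions holds; inactive means neither condition holds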
C diff growth: C. difficile growth inhibitors, primary screen, HTS | AID 1259249, 2017 | 0.25% of 86,000 active | Clostridium difficile clinical isolate growth, OD600, 24 h; stronger effect = lower value | growth activity, negative = inhibition, % at 16 µg/mL (by protocol);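 active means mean growth activity at or below -80% and every replicate also at or below -80%; inconclusive means mean at or below -80% but some replicate above -80%; inactive means mean growth activity above -80%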;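 further: 0% = DMSO wells and -100% = levofloxacin 16 µg/mL wells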
T cruzi growth-2: T. cruzi intracellular proliferation inhibitors, confirmation, cell-based, NIH3T3 host, beta-gal parasite, luminescence, cherry-pick. shares compounds with T cruzi growth-1. 72% of 5,600 active. T. cruzi beta-gal in NIH3T3, GalScreen luminescence, 90 h. inhibition, % at 8.35 µM. AID 651739, 2012;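 active means mean replicate inhibition above about 95% and at least 55% of replicates individually reaching it, limit read from the data; inconclusive means only one of the two criteria is met; inactive means neither criterion is met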
T cruzi growth-3: inhibitors of intracellular T. cruzi replication, confirmation, NIH3T3 host cells, beta-gal parasites, cherry-pick, set 2. shares compounds with T cruzi growth-1. T. cruzi beta-gal in NIH3T3, GalScreen luminescence, 90 h. inhibition, % at 2.09 µM. 21% of 5,600 active;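 active means mean inhibition above about 95%, with at least 55% of replicates also reaching it, limit read from the data; inconclusive means meets just one of the two conditions; inactive means meets neither condition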;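 further: plate controls were neutral control median for no effect and positive control median for full effect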
NIH3T3 tox: cytotoxicity in mouse NIH/3T3 fibroblasts, confirmation, cytotoxicity control for T. cruzi proliferation inhibitor project, cell-based, cherry-pick, single point. cytotoxicity (signal decrease), % at 8.35 µM. NIH/3T3 viability, CellTiter-Glo ATP luminescence, 90 h. 14% of 5,600 active. shares compounds with T cruzi growth-1. AID 651742, 2012;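 active means mean signal decrease across replicates above about 35% based on untreated-well scatter, with enough replicates individually passing, limit read from the data; inconclusive means no rule stated though some were filed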;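 further: 0% = median of neutral control wells and 100% = median of positive control wells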
3T3 cytotox 2: NIH/3T3 fibroblast cytotoxicity, confirmation, cytotoxicity control, cell-based, cherry-pick, single point, set 2; shares compounds with T cruzi growth-1; NIH/3T3 viability, CellTiter-Glo ATP luminescence, 90 h; inhibition, % at 24.9 µM; 56% of 5,600 active; AID 651744, 2012;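 active means mean loss of cell viability signal at or above a set limit, and enough replicates individually reaching it; inconclusive means meets only the mean limit or only the replicate share; inactive means meets neither condition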;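 further: 0% = median of neutral control wells and 100% = median of positive control wells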
Starred values were filed as active, the others as inactive; ? = inconclusive; nt = no result given.

SMILES	Pf Dd2 growth	T cruzi growth-1	C diff growth	T cruzi growth-2	T cruzi growth-3	NIH3T3 tox	3T3 cytotox 2
CC(C)CC#Cc1ccc([C@@H]2[C@@H](CO)N3CCCCN(C(=O)NC4CCCC4)C[C@H]23)cc1	-42.8	83.7	-6.4	nt	nt	nt	nt
Cc1ccc(S(=O)(=O)Nc2ccc3c(c2)C(=O)N([C@@H](C)CO)C[C@@H](C)[C@H](CN(C)S(=O)(=O)c2ccc(C)cc2)OCCCC[C@@H](C)O3)cc1	-34.6	101.5*	nt	102.0*	?	0.4	12.8
O=C(c1cccc(F)c1)N1CCCCN2[C@H](C1)[C@@H](c1ccc(/C=C/c3ccccc3)cc1)[C@@H]2CO	-50.5	111.1*	-5.6	92.5	83.2	53.7*	39.1*
C[C@@H]1CN([C@H](C)CO)S(=O)(=O)c2ccc(C#Cc3ccc(F)cc3)cc2O[C@@H]1CN(C)C(=O)NC1CCCCC1	-2.6	78.3	3.3	nt	nt	nt	nt
N#C[C@@H]1[C@@H](c2ccc(-c3ccccc3)cc2)[C@@H](CO)N1C(=O)Cc1ccncc1	-7.8	92.7	-1.8	nt	nt	nt	nt
C[C@@H]1CN([C@@H](C)CO)S(=O)(=O)c2ccc(C#CC(C)(C)O)cc2O[C@@H]1CN(C)Cc1ccc(-c2ccccc2)cc1	-6.1	121.0*	6.5	92.6	115.3*	4.7	103.4*
Cc1cccc(S(=O)(=O)N2C[C@@H]3N[C@H](C2)C3c2ccc(-c3cncnc3)cc2)c1 (some centres undefined)	-28.0	nt	-3.2	nt	nt	nt	nt
COCC(=O)N(C)C[C@@H]1Oc2ncc(C#CC(C)(C)O)cc2C(=O)N([C@H](C)CO)C[C@@H]1C	55.5	-59.0	-0.8	nt	nt	nt	nt
CCS(=O)(=O)N1CCCCN2[C@H](CO)[C@H](c3ccc(-c4ccccc4)cc3)[C@H]2C1	-8.6	84.0	-10.8	nt	nt	nt	nt
OC[C@@H]1[C@@H](c2ccc(-c3cccnc3)cc2)[C@@H]2CN(CC3CCOCC3)CCCCN12	-54.9	-46.8	-1.0	nt	nt	nt	nt
CCC(=O)N1[C@H](CO)[C@H](c2ccc(C3=CCCCC3)cc2)[C@@H]1CNC1CCCC1	-75.7	nt	17.1	nt	nt	nt	nt
O=C(C[C@H]1CC[C@H]2[C@@H](COC[C@@H](O)CN2S(=O)(=O)c2cccc(Cl)c2)O1)Nc1ccc(-c2ccccc2)cc1	-10.3	108.7*	13.6	106.7*	108.4*	10.7	91.7*
COc1ccc(S(=O)(=O)N2CCCCN3[C@H](CO)[C@H](c4ccc(C#CCC(C)C)cc4)[C@H]3C2)cc1	-71.6	54.8	7.4	nt	nt	nt	nt
CCS(=O)(=O)NCC[C@H]1CC[C@H](NC(=O)C2CCOCC2)[C@H](CO)O1	-3.3	-2.2	-4.4	nt	nt	nt	nt
COc1ccc(S(=O)(=O)N2CCCCN3[C@H](CO)[C@H](c4ccc(C#CCC(C)C)cc4)[C@@H]3C2)cc1	-18.3	?	8.6	87.3	?	41.2*	67.1*
CCNC(=O)C[C@H]1CC[C@H]2[C@H](COc3ccc(NC(=O)Nc4ccccc4C)cc3C(=O)N2C)O1	-15.0	27.0	-10.4	nt	nt	nt	nt
C[C@H]1CN([C@@H](C)CO)S(=O)(=O)c2ccc(-c3ccccc3)cc2O[C@@H]1CN(C)Cc1ccccc1	-58.4	80.2	37.9	nt	nt	nt	nt
C[C@@H]1CN([C@@H](C)CO)S(=O)(=O)c2ccc(C3=CCCC3)cc2O[C@H]1CN(C)C(=O)Cc1ccncc1	-65.8	98.0*	-0.6	80.5	15.2	-7.3	22.8
C[C@@H]1CN([C@H](C)CO)C(=O)c2cc(NC(=O)CCCN(C)C)ccc2O[C@@H](C)CCCCO[C@H]1CN(C)Cc1ccc(C(F)(F)F)cc1	-85.9*	77.3	5.3	nt	nt	nt	nt
COc1ccc2c3c(n(C)c2c1)[C@@H](CO)NCC31CCN(C(=O)CC2CC2)CC1	23.8	nt	nt	nt	nt	nt	nt
N#C[C@@H]1[C@@H](c2ccccc2)[C@H](CO)N1S(=O)(=O)c1ccc(F)cc1	13.4	50.3	-2.7	nt	nt	nt	nt
C[C@H](CO)N1C[C@H](C)[C@@H](CN(C)Cc2ccc(F)cc2)Oc2ncc(C#Cc3cccnc3)cc2C1=O	17.8	nt	1.6	nt	nt	nt	nt

Screening data (PubChem BioAssay)
